CBX7 inh = CBX7 inhibition, primary AlphaScreen; AID 1224903; AlphaScreen His6-CBX7 / biotin-H3K27me3 peptide binding; hits give low values; normalised signal (fraction of DMSO) (concentration not given with the values); O95931; 1.1% of 66,000 active; in the data active means normalised signal below about 0.5
Target sequence (O95931 whole entry, looked up): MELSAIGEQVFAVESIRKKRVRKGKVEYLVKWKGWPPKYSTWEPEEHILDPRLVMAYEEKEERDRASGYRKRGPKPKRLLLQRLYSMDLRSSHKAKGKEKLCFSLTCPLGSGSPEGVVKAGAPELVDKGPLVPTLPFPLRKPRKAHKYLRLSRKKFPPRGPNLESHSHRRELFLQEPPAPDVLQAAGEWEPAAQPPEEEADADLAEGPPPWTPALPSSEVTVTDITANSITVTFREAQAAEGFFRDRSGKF
Large screens that a line does not name were inactive; ! = not confirmed by another sample. Shown is part of a subset that was picked to be rich in hits.

Cc1ccc(Nc2c(-c3ccccn3)nc3ccc(Cl)cn23)cc1	none
N#CC1CCN(C(=O)c2cnc(N3CCN(c4ncccn4)CC3)c3ccccc23)CC1	none
COc1ccc(Nc2ncc(C(=O)Nc3cccc(Cl)c3)c3ccccc23)cc1	CBX7 inh 0.2
CN(C)CCNC(=O)c1cn(-c2ccc(F)cc2F)c(=O)c2ccccc12	none
Cc1ccn2c(Nc3ccccc3C)c(-c3ccccn3)nc2c1	CBX7 inh 0.0084
O=C(NCCCN1CCCCC1)c1cc(-c2cccnc2)nc2ccccc12	none
c1ccc(-c2nnc(Nc3ccccn3)c3ccccc23)cc1	none
CC(=O)Nc1ccccc1C(=O)C(=O)Nc1cccc(C(=O)NCCc2ccc(Cl)cc2)c1	none
COc1ccc(CSc2nc3ccccc3[nH]2)cc1	none
CCOc1ccc(NC(=O)c2cnc(Nc3ccc(OC)cc3)c3ccccc23)cc1	none
CC1CC(C)CN(C(=O)CN2C(=O)CSc3ccc(S(=O)(=O)N4CCOCC4)cc32)C1 (stereo not drawn)	none
COCc1nnc(NC(=O)c2ccc(S(=O)(=O)N(CCC#N)CCC#N)cc2)o1	CBX7 inh 0.063
CCOC(=O)c1cnc2c(C)cc(C)cc2c1Nc1ccc(C)cc1	none
COc1ccc(-c2nc(-c3ccccc3)c(-c3ccc(F)cc3)[nH]2)c(OC)c1C	CBX7 inh 0.48
CCN(CC)CCCN=C1NC2CS(=O)(=O)CC2S1 (stereo not drawn)	none
O=S(=O)(NCC(Nc1ccccc1)c1ccccc1)c1ccc(Cl)cc1 (stereo not drawn)	none
CCOC(=O)c1ccc(NC(=O)c2cc3c(s2)-c2ccccc2OC3)cc1	none
COc1ccccc1CC(=O)Nc1ccc2nc3n(c(=O)c2c1)CCCCC3	none
Cc1nc2ccccn2c1-c1csc(Nc2ccc(N(C)C)cc2)n1	CBX7 inh 0.466
Cc1sc2nc(Cc3ccccc3)nc(Nc3ccccc3F)c2c1C	none
Cc1ccn2c(-c3csc(Nc4ccccc4)n3)c(C)nc2c1	none
Cc1ccc(-c2nc(CSCC(=O)NC3CCCCC3C)c(C)o2)cc1 (stereo not drawn)	none
CCc1nc2ccccc2c(NC(=O)CN2CCOCC2)c1C	none
COc1ccc(-c2nc(-c3ccccc3)c(-c3ccccc3)[nH]2)c(OC)c1	CBX7 inh 0.37
CCOC(=O)c1ccc2nc(C)cc(Nc3ccc(N(C)C)cc3)c2c1	none
COC(=O)c1c[nH]n2c(=O)c(Cc3ccccc3C)c(C)nc12	none
Cc1ccc(NC(=O)CCCN2C(=O)c3cccnc3C2=O)cc1F	none
COc1ccc(-c2cn(-c3ccc(C)cc3)c(S(=O)(=O)CC(=O)Nc3ccc(Cl)cc3)n2)cc1	none
CCCN1CCCc2cc(CN(CCCN3CCOCC3)C(=O)Nc3ccc(CC)cc3)ccc21	none
Cc1nn(-c2ccccc2)c(Cl)c1C(=O)Nc1ccc(C)c2cccnc12	none
Cc1ccccc1Nc1c(-c2cccnc2)nc2ccccn12	none
COc1ccc(Cl)cc1NC(=O)Nc1ccc2c(c1)N(C)C(=O)CS2	none
CC[C@H]1OC(=O)[C@H](C)[C@H]2OC(c3cccc([N+](=O)[O-])c3)O[C@H]([C@H]2C)[C@@](C)(O)C[C@@H](C)C(=O)/C(C)=C/[C@H]1C (stereo partly drawn)	none
CCOC(=O)C1CCN(c2c(Nc3ccc(F)cc3)c(=O)c2=O)CC1	none
Cc1ccc2nc(-c3ccncc3)c(Nc3ccccc3C)n2c1	none
COc1ccc(NC(=O)C2c3cc(OC)c(OC)cc3C(=O)N(C)C2c2ccccc2F)c(OC)c1 (stereo not drawn)	none
Brc1cccc(-c2nnc(SC(c3ccccc3)c3ccccc3)o2)c1	none
Cc1cc2ncn(C(C)c3ccccc3)c2cc1C (stereo not drawn)	none
O=C(Nc1ccc(Oc2ccc3ccccc3c2Cl)c(Cl)c1)c1cccs1	none
O=C(NCCN1CCc2ccccc2C1)c1ccc2c(c1)ncn2C1CCCC1	none
Cc1ccc(C)c(NC(=O)Cn2cc(S(=O)(=O)c3ccccc3)c(=O)c3ccccc32)c1	none
Cc1nc(Nc2cccc(C(F)(F)F)c2)c2c3c(sc2n1)CCCC3	none
Cc1oc(-c2cccc(F)c2)nc1CSCC(=O)NC1CCCCC1	none
Cc1ccccc1Nc1c(-c2ccccn2)nc2ccc(Cl)cn12	none
CC1CCc2cc(F)ccc2N1C(=O)CCCN1C(=O)c2cccnc2C1=O (stereo not drawn)	CBX7 inh 0.47
O=C1CN(Cc2ccccc2)C(c2ccccc2Cl)c2cc(Br)ccc2N1 (stereo not drawn)	none
O=C(CCC1CCCCC1)Nc1c2c(nn1-c1ccc(F)cc1)CSC2	none
COc1ccc(OC)c(-c2nc(-c3ccccc3)c(-c3ccccc3)[nH]2)c1	CBX7 inh 0.41
O=C(CCCN1C(=O)c2cccnc2C1=O)Nc1ccc(Cl)c(C(F)(F)F)c1	none
Cc1nc(N2CCN(c3ccccn3)CC2)c2c3c(sc2n1)CCCC3	none
COc1ccc(-c2cn(-c3ccc(Cl)cc3)c(SCC(=O)Nc3cccc(C)c3)n2)cc1OC	none
CN(C(=O)Cc1c[nH]c2ccc(Cl)cc12)c1ccc(F)cc1	none
CCC(=O)Nc1nc(C)c(-c2csc(Nc3ccccc3OC)n2)s1	none
CCN1CCCc2cc(CN(C(=O)Nc3ccc(C)c(C)c3)C3CCCC3)ccc21	CBX7 inh 0.438
COc1ccc(-c2nc(C(=O)N3CCOCC3)c(C)o2)cc1	none
COc1nc(OC)nc(-n2cnc(NC(=O)Nc3ccc(Cl)cc3)n2)n1	CBX7 inh 0.25
Cc1ccc(-c2nc3ncncn3c2Nc2cccc(C)c2)cc1	none
Cc1ccn2c(Nc3ccc(F)cc3)c(-c3ccccn3)nc2c1	CBX7 inh 0
Cn1c(-c2nonc2NC(=O)c2ccccc2F)nc2ccccc21	none
Cc1ccn2c(Nc3ccccc3C)c(-c3ccc(Cl)cc3)nc2c1	none
Cc1ccn2c(-c3csc(Nc4cccc(C(=O)O)c4)n3)c(C)nc2c1	none
CCc1nnc(NC(=O)COc2ccc(C)cc2C(C)(C)C)s1	none
O=C1c2ccccc2C(=O)N1CC(O)COCc1ccccc1 (stereo not drawn)	none
COc1ccc(CNc2ccc(-c3nc4cc(C)ccc4s3)cc2)cc1OC	none
Cc1csc2ncc(C(=O)N(Cc3ccccc3)Cc3ccccc3)c(=O)n12	none
Cc1ccccc1Nc1c(-c2ccccn2)nc2ccccn12	CBX7 inh 0.13
CCOC(=O)c1cnc2c(C)cccc2c1Nc1ccc(N(CC)CC)cc1	CBX7 inh 0.12
CCc1cccc(NC2c3ccccc3C(=O)N2Cc2ccccc2Cl)c1 (stereo not drawn)	none
COc1cc(OC)c(NC(=O)c2sc3ncn(CC(=O)N4CCCCC4)c(=O)c3c2C)cc1Cl	none
COC(=O)c1ccc(N2C(=O)CC(NCCN3CCOCC3)C2=O)cc1 (stereo not drawn)	none
c1ccc(CN2CCC(NCCc3ccc4c(c3)OCO4)CC2)cc1	CBX7 inh 0.483
COc1ccc(CCCc2nnc(SCC(=O)Nc3ccc(C)c(Cl)c3)o2)cc1	none
COc1ccc(OC)c(Nc2nc(-c3sc(C)nc3C)cs2)c1	none
CN(c1ccccc1)S(=O)(=O)c1ccc(C(=O)Nc2nnc(C3CC3)o2)cc1	none
COc1ccc2nc(N3CCC(C(=O)N4CCCCCC4)CC3)sc2c1	none
CC(=O)Nc1ccc(Nc2nc(-c3c(C)nc4ccccn34)cs2)cc1	none
CCOC(=O)c1cnc2c(C)cc(C)cc2c1Nc1ccc(N(C)C)cc1	CBX7 inh 0.33
CC(=O)Nc1ccc2c(c1)nc(C)n2Cc1ccccc1	none
COc1ccc(-c2nc(CN3CCC(C(=O)NC4CCCC(C)C4C)CC3)c(C)o2)cc1OC (stereo not drawn)	none
COc1ccccc1CN(C)CCc1ccccn1	none
COc1ccc(NC(=O)c2c(NCc3cccnc3)sc3c2CCCC3)cc1	none
COc1ccccc1NC(=O)CSc1nccn1-c1cccc(Cl)c1	none
Cc1cccc(OCC(O)Cn2cnc3cc(C)c(C)cc32)c1 (stereo not drawn)	CBX7 inh 0.0446
Cc1nc(C)c(-c2csc(Nc3ccc(Cl)cc3)n2)s1	none
COc1cc(Nc2nc(-c3cc(C)ccc3C)cs2)c(OC)cc1Cl	none
Cc1ccccc1Nc1c(-c2ccccn2)nc2cnccn12	none
